Bioassay records: PubChem BioAssay, The Scripps Research Institute Molecular Screening Center
FBW7 act: activators of human E3 ligase FBW7. Q969H0. AlphaScreen FBW7–phospho-cyclin E peptide binding, activator screen. normalized activity (activation), % at 26.1 µM. 650,000 tested, 0.13% active. AID 1259310; in the data active = normalized activity above about 1.9%;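 note: purified mutant Fbw7 with reduced substrate affinity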
TEAD-YAP inh: TEAD-YAP interaction inhibition | AID 1259422 | HEK-TIYL cells, TEAD-Gal4/YAP UAS-luciferase luminescence | inhibition, % at 9.12 µM | 640,000 tested, 1.4% active; in the data active = inhibition above about 32%;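 note: 0% = median of test compound wells and 100% = reference inhibitor wells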
MITF inh: blocks human microphthalmia-associated transcription factor; inhibition, % at 2.6 µM; 650,000 tested, 0.91% active; O75030; AID 1259374; AlphaScreen MITF homodimerization, bead proximity signal; in the data active = inhibition above about 50%;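 note: 0% = vehicle wells with protein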
GPR151 activ: activators of human GPR151 | 650,000 tested, 1% active | activation, % at 11.2 µM | PathHunter beta-arrestin GPR151 cells, luminescence; in the data active = activation above about 4.9%;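 note: 0% = median of compound wells and 100% = cells with positive control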
GPR151 confirm: human GPR151 activation, confirmation screen. shares compounds with GPR151 activ. GPR151 PathHunter beta-arrestin cells, luminescence, 90 min; % of EA-reagent control over plate median. activation, % at 11.2 µM. 6,700 tested, under 10 active. AID 1508609;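 active = mean percent activation across replicates above the confirmation screen cutoff of 4.91%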
GPR119 counter: GPR119 activation, counter-screen for GPR151 activators; shares compounds with GPR151 activ; GPR119 PathHunter beta-arrestin cells, luminescence, 90 min; 0 = compound-well median, 100 = enzyme-acceptor control; activation, % at 11.2 µM; 6,700 tested, 0.3% active; AID 1508611;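 active = mean percent activation in the counterscreen above 29.09%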;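 note: counterscreen on off-target GPR119 to flag nonselective hits from the GPR151 activator screen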
Target sequence (Q8TDV5 whole entry, looked up): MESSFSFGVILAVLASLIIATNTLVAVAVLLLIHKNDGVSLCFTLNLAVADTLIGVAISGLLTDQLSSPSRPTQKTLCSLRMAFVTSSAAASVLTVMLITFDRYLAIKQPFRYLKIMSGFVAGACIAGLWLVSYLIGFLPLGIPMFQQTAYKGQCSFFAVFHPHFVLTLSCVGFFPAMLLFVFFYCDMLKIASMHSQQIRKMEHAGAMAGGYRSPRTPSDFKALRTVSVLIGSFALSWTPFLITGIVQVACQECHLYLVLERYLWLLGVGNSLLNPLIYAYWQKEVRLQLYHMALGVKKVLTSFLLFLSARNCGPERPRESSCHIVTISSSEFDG
* marks the source's active call; other numbers are inactive results; . = not tested or not shown. This is a sample that favours compounds with a hit; in the whole collection about 3.5% have one here.

SMILES	FBW7 act	TEAD-YAP inh	MITF inh	GPR151 activ	GPR151 confirm	GPR119 counter
CCc1ccccc1NC(=O)CN(c1ccc(C)cc1)S(C)(=O)=O	0.0	9.3	12.6	0.1	.	.
Cc1ccc(-c2nnc(-c3ccccc3C)o2)cc1	0.3	-32.8	5.5	-2.6	.	.
COc1ccc(C2=Nc3ccccc3N=C(c3cc(OC)ccc3O)C2)cc1	0.0	-27.0	17.4	-1.3	.	.
O=Cc1cc(Cl)ccc1OCC(=O)Nc1ccc(F)cc1	0.1	-57.2	8.2	11.0*	-0.7	2.9
COc1ccc(-n2cc(-c3ccccc3)c3c(NCc4ccc5c(c4)OCO5)ncnc32)cc1	0.4	-0.6	16.4	6.1*	-0.1	9.1
CCN1C(SCC(=O)Nc2cccc(C)c2C)=NS(=O)(=O)c2ccccc21	-0.1	-2.9	10.8	-1.6	.	.
CCCN(CCC)C(=O)c1cc(-c2ccco2)[nH]n1	0.0	-0.6	-0.6	5.2*	0.1	-2.7
COc1ccc(OCC(=O)Nc2ccc(Cl)c(-c3nc4ncccc4o3)c2)cc1	0.1	-0.9	-12.9	0.0	.	.
CCOC(=O)c1c(N)sc(-c2ccccc2)c1C	-0.1	-40.0	1.0	6.2*	-0.5	-1.8
C=CCOc1ccccc1CN1CCc2nnc(CNC(=O)C3CCCN(C)C3)n2CC1 (centres undefined)	0.2	1.5	10.2	-1.1	.	.
O=C(C1CCN(c2ccc(N3CCOCC3)nn2)CC1)N1CCc2ccccc2C1	0.3	4.1	11.2	1.3	.	.
CN(CCO)c1ncnc2sccc12	0.0	5.9	-1.5	6.6*	0.4	4.1
CC1=NN(C(=O)c2cc(O)cc(O)c2)C(O)(C(F)(F)F)C1 (centres undefined)	0.0	0.5	-4.1	1.4	.	.
COc1ccc(-c2noc(N3CCCC(C(=O)Nc4ccccc4OC)C3)n2)cc1 (centres undefined)	0.2	-6.5	0.3	10.1*	-0.4	-1.0
CCCCC/C=C\C/C=C\C/C=C\CCCCCCC(=O)OCC	.	.	3.8	9.1*	-0.4	3.7
CCc1ccc(CN2CCN(C3CCCC3)CC2)cc1	0.0	2.1	41.2	0.4	.	.
Cc1ccc(OCCOc2ccc(Oc3nc(N(C)C)nc(N(C)C)n3)nn2)cc1	-0.1	-7.3	9.0	5.3*	0.6	12.3
Cc1ccc(NS(=O)(=O)c2ccc(NC(=O)CCCOc3ccccc3)cc2)cc1	0.0	-10.1	10.2	6.7*	0.6	4.1
O=C(NCc1ccccc1)/C(=N\O)c1ccccc1	-0.1	-9.9	4.8	6.2*	-0.7	-5.4
Cc1ccc(OCCN(C)Cc2ccc(OCC(O)CN(C)C)cc2)cc1 (centres undefined)	0.0	13.2	8.6	9.9*	0.2	6.8
Clc1ccc(OCCn2cncn2)cc1	0.0	-5.2	-18.2	6.4*	-1.1	-6.8
CC(=O)Oc1ccc(C2Nc3c(C(=O)O)ccc([N+](=O)[O-])c3C3C=CCC32)cc1 (centres undefined)	-0.7	-1.8	19.0	-1.2	.	.
COc1cccc(CC2(CO)CCCN(C(=O)CC3=CCCCC3)C2)c1 (centres undefined)	0.4	6.2	16.9	-0.1	.	.
COc1ccccc1CN1C(=O)C2ON(c3ccccc3)C(c3cccc([N+](=O)[O-])c3)C2C1=O (centres undefined)	-0.1	1.6	9.4	0.5	.	.
CC(=O)C1=C(C)N(Cc2ccccc2)C(=O)N[C@H]1c1cccc(F)c1	-0.2	.	27.3	6.9*	0.4	7.8
SMILES	FBW7 act	TEAD-YAP inh	MITF inh	GPR151 activ	GPR151 confirm	GPR119 counter
COc1ccc(C(=O)N2CCC(N3CCC(C)CC3)CC2)cc1	0.2	7.0	28.5	6.5*	1.4	-0.9
Cc1cc([N+](=O)[O-])ccc1N1C(=O)C2CC=C(Cl)CC2C1=O (centres undefined)	-0.1	1.7	9.2	5.6*	0.6	-3.1
Cc1cc(Cl)ccc1OCC(=O)Nc1ccc(Cl)cn1	0.0	-29.1	8.7	-0.2	.	.
O=C(Nc1c[nH]c(=O)[nH]c1=O)c1ccc(N2C(=O)C3C4C=CC(C4)C3C2=O)cc1 (centres undefined)	0.2	3.5	14.8	6.7*	-0.5	6.2
CC(C)(C)NC(=O)c1cc(-c2ccco2)[nH]n1	0.1	0.0	6.5	-1.9	.	.
c1ccc(-n2cnc3c(NC4CC4)nc(Nc4ncccn4)nc32)cc1	0.1	23.3	-7.4	-0.3	.	.
COc1cc(C)c(C)cc1S(=O)(=O)NC1CCCCC1C (centres undefined)	-0.1	1.7	5.0	8.8*	0.2	7.9
Cn1nccc1Nc1nccc(Nc2ccccc2)n1	0.0	-4.8	-4.6	7.5*	0.8	5.2
COc1cccc(-c2csc(N3CCN(CC(=O)Nc4ccc(F)cc4)CC3)n2)c1	0.2	0.4	31.4	1.8	.	.
CC(C)(C)OC(=O)NCCCC1=CC2=CC(=O)C(C)(OC(=O)CCc3ccccc3)C(=O)C2=CO1 (centres undefined)	0.1	.	-2.2	1.6	.	.
Cc1nn(C)cc1CN1CCC(CO)(CCOc2ccccc2)CC1	0.1	5.2	3.8	10.7*	0.8	7.7
COC(=O)c1cc(S(=O)(=O)NCCc2ccccc2)c[nH]1	0.8	10.0	14.1	0.6	.	.
Cc1cc(NC(=O)c2ccc(Br)cc2)c(C)cc1O	-0.2	24.0	-8.6	2.2	.	.
COc1ccc(CNc2ccnc3c(-c4ccccc4N(C)C)cnn23)cc1	-0.1	-14.3	-21.8	-0.5	.	.
COc1cc(NC(=O)CSc2nnnn2C)cc(OC)c1	0.0	6.3	-2.9	5.1*	-0.2	-2.6
O=C(CN1C(=O)S/C(=C\c2cccs2)C1=O)N1CCCC1	0.0	-2.7	14.4	5.5*	0.0	2.8
COc1cc(OC)c(C(=O)OCC#N)cc1OC	0.0	5.8	0.9	5.7*	-0.2	4.3
CCc1cccc(C)c1NC(=O)CCC(=O)O	0.0	-3.2	-1.8	-1.3	.	.
COc1cccn2c(C(=O)NCC3COC(C)(C)O3)c(C(F)(F)F)nc12 (centres undefined)	-0.4	8.2	-2.3	1.6	.	.
O=C(c1ccccc1[N+](=O)[O-])N1CCN(Cc2ccc3c(c2)OCO3)CC1	0.2	1.3	-7.5	0.3	.	.
CC(C(=O)N1CCN(C)CC1)n1sc2ccccc2c1=O (centres undefined)	-0.1	-11.8	1.3	1.7	.	.
CN(C)c1cccc(Nc2nc(Nc3ccc4c(c3)OCO4)c3ncn(-c4ccsc4)c3n2)c1	0.0	-34.5	6.6	5.0*	-0.9	-12.9
